From PubChem BioAssay come the findings set out here.

The nature of experiment [1]: inhibitors of TNFa-induced NFkB p65 translocation, primary screen, imaging, HUVEC, MLSMR starter and 10KST1 sets (AID 438;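 active = inhibition above 20% together with a positive visual image hit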;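 note: compound added about 3h40 before a 20 min TNFalpha stimulation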;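 for inhibition: signal is the nuclear over cytoplasmic p65 intensity ratio per well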). Particulars: HUVEC TNFa-induced p65 nuclear translocation; cell count: measured here: nuclei count (cytotoxicity indicator), at 2.08 µM; inhibition: at 2 µM, stronger effect = higher value, 0% TNFa-plus-vehicle, 100% no-TNFa wells.
Experiment [2] can be described thus: inhibitors of mutant huntingtin aggregation, primary screen, imaging, exon1htt(103Q)mCFP cells, high-content imaging (AID 483;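 active = visual image review flags a hit and inhibition of aggregation exceeds 20%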;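 note: compound exposure lasted 3 days before fixation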;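 for nuclei count: percent of the per-plate median nuclei count of sample wells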). To be noted: exon1htt(103Q)mCFP cell line, aggregate imaging, at 2 µM; inhibition of aggregation: stronger effect = higher value; nuclei count: measured here: cell count, toxicity.
Experiment [3] in a line: inhibitors of E-selectin induction by TNFa, primary screen, imaging, HUVEC, immunofluorescence, MLSMR starter and 10KST1 sets (AID 487).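 For inhibition: signal is fraction of cell area covered by stained E-selectin grains.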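 For nuclei count: 100% = median nuclei count of all wells on the same plate.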 To be noted: HUVEC TNFalpha-induced E-selectin immunofluorescence imaging, at 2 µM; inhibition: stronger effect = higher value; nuclei count: measured here: cell number, toxicity.
Experiment [4] deals with Voltage-gated potassium channel subunit beta-2 (Rattus norvegicus) (UniProt P62483). Put plainly: KvBeta enzyme negative modulators, primary screen, biochemical, NADPH fluorescence (AID 622;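 active = fluorescence slope higher than the sample average by over 3 SD, cut at about -0.22 in these data, passing the limit was not always enough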;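 note: slope of raw intensity against log time taken from 70 to 1610 s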). To be noted: recombinant KvBeta, 4-cyanobenzaldehyde reduction, at 10 µM, stronger effect = higher value.
Experiment [5] has the same target. Put plainly: KvBeta positive modulators, primary screen, biochemical, NADPH fluorescence (AID 623;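 active = NADPH fluorescence slope more negative than the mean of all samples by about 3 SD, 99.7% confidence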;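 note: fluorescence intensity change per second fitted from 20 to 320 s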). Particulars: Recombinant KvBeta, NADPH fluorescence decrease slope, 10 min; at 10 µM; stronger effect = lower value.
Experiment [6] concerns the target Alpha-2C adrenergic receptor (Homo sapiens) (UniProt P18825). Description: modulators of alpha2C/GIRK thallium flux, primary screen, cell-based, HEK293 alpha2C/GIRK1/2 (AID 624;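 active = fluorescence slope after compound addition differing from the mean of all screened samples at 99.7% confidence, in either direction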;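 note: slope of fluorescence ratio to pre-addition baseline per second over 15 to 24 s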). Particulars: thallium flux BTC fluorescence, at 10 µM, actives lie on both sides.
Experiment [7] in a line: inhibitors of Sendai virus-induced IRF3 signaling, primary screen, TLR/RLR signaling modifier project, cell-based, Sendai virus stimulus, luciferase, 10K MLSCN set (AID 602276;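 active = inhibition at or above 50% at 10 µM; inactive = inhibition below 50%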;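 note: firefly luciferase from ISG56 promoter only with Renilla not read in this screen; 0% = Sendai virus plus DMSO and 100% = medium plus DMSO without virus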). Particulars: HEK293 RL24 IRF3 luciferase reporter, at 10 µM, stronger effect = higher value. Background: Reporter assays use an easily measured gene product as a stand-in for the process of interest.
A short description of experiment [8]: inhibitors of poly I:C-induced TLR3 signaling, primary screen, cell-based, poly I:C stimulus, luciferase, 10K MLSCN set (AID 602277;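 active = inhibition of the reporter signal at or above 50%; inactive = inhibition below 50%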). To be noted: HEK293-TLR3 RL24 IRF3 luciferase reporter, at 10 µM, stronger effect = higher value.

Activity calls are given as the source filed them.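 Rule for the calls, unless noted: active = visually confirmed hit in the image check and inhibition above 20%; inconclusive = visually confirmed hit but inhibition not above 20%; inactive = no visual hit in the image check.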

Chain of Alpha-2C adrenergic receptor (Homo sapiens) (P18825 whole entry, looked up): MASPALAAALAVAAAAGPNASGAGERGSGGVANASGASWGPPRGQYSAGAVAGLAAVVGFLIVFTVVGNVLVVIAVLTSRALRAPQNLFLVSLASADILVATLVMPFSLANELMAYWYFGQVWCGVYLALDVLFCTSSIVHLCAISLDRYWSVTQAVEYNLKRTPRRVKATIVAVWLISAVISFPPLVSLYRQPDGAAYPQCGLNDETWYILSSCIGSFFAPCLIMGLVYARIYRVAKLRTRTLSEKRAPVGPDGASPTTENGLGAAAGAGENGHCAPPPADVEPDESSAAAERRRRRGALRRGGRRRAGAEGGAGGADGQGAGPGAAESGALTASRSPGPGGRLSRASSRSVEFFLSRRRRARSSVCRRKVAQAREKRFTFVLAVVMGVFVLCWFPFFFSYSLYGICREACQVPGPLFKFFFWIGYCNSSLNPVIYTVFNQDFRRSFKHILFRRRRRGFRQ
Chain of Voltage-gated potassium channel subunit beta-2 (Rattus norvegicus) (P62483 whole entry, looked up): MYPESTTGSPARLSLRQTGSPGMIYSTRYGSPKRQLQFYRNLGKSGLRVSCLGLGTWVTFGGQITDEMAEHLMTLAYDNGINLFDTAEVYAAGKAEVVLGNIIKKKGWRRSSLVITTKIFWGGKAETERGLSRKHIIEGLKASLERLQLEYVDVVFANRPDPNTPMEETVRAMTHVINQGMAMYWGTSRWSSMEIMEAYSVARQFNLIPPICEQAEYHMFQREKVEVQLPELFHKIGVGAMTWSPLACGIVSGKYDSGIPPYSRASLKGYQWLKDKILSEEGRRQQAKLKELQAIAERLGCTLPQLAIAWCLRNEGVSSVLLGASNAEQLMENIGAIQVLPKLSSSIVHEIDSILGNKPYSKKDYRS

A word on the inhibition: it is the change of the read-out against control, counted positive when it falls. On to `C=CCn1c(Cc2cccs2)nnc1SCC(=O)Nc1ccc(OC)c(OC)c1`, for which, in experiment [1], the cell count is 268. For the same compound, the inhibition in experiment [1] is 4% (inactive); in experiment [3], -26.5% (inactive); in experiment [7] it was 13.5% (inactive); in experiment [8], 26.6% (inactive). Besides, the inhibition of aggregation in experiment [2] was 19.5% (inactive). Moreover, the nuclei count came out at 87.7% in experiment [2] and 134% in experiment [3]. Also, the fluorescence slope in experiment [4] was -0.445 (inactive). Further, in experiment [5], the NADPH fluorescence slope was -1.9e-05 (inactive). Further, the slope in experiment [6] is 0.00229 (inactive).

In the case of `COc1ccccc1NC(=O)CSc1nnc(-c2ccncc2)o1`, in experiment [1], the cell count was found to be 469. For the same compound, the inhibition in experiment [1] is 5.3% (inactive); in experiment [3], -23.6% (inactive); in experiment [7], -2.18% (inactive); in experiment [8], -9.84% (inactive). Also, the inhibition of aggregation in experiment [2] is -7.5% (inactive). The nuclei count came out at 110% in experiment [2] and 117% in experiment [3]. Moreover, the fluorescence slope in experiment [4] is -0.506 (inactive). The NADPH fluorescence slope in experiment [5] is 1.9e-05 (inactive). Further, the slope in experiment [6] was 0.00395 (inactive).

As to `CCCCCC(=O)N(CN1C(=O)CCC1=O)c1ccccc1`, the cell count in experiment [1] is 806. The inhibition in experiment [1] was 5.4% (inactive); in experiment [3], 21.6% (inactive); in experiment [7] it was 9.92% (inactive); in experiment [8], 13.3% (inactive). For the same compound, in experiment [2], the inhibition of aggregation was -9.8% (inactive). The nuclei count in experiment [2] is 100%; in experiment [3] it was 111%. The fluorescence slope in experiment [4] is -0.283 (inactive). Further, the NADPH fluorescence slope in experiment [5] was -4e-05 (inactive). Besides, the slope in experiment [6] is 0.00618 (inactive).

As to `COc1ccc(CCNC(=O)C2CCCN(c3nn4c(=O)cc(C)nc4s3)C2)cc1OC` (centres undefined), the cell count in experiment [1] stood at 371. Moreover, the inhibition in experiment [1] was -4% (inactive); in experiment [3] it was -9% (inactive); in experiment [7], 19.7% (inactive); in experiment [8] it was 16.7% (inactive). Also, the inhibition of aggregation in experiment [2] was 10.8% (inactive). The values for the nuclei count in experiment [2] and in experiment [3] were 94.9% and 100%, respectively. For the same compound, the fluorescence slope in experiment [4] was -0.403 (inactive). The NADPH fluorescence slope in experiment [5] is -5.9e-05 (inactive). Moreover, in experiment [6], the slope was 0.0045 (inactive).

As to `O=C(NCCCN1CCCC1=O)C1CCN(S(=O)(=O)N2CCOCC2)CC1`, the cell count in experiment [1] came to 195. Moreover, the inhibition in experiment [1] is 25.3% (active); in experiment [3] it was 27.7% (inactive); in experiment [7] it was -12.7% (inactive); in experiment [8], -7.16% (inactive). Moreover, the inhibition of aggregation in experiment [2] is 17.1% (inactive). In addition, the nuclei count in experiment [2] was 94.9%; in experiment [3] it was 81.9%. In experiment [4], the fluorescence slope is -0.362 (inactive). Moreover, the NADPH fluorescence slope in experiment [5] is -4.9e-05 (inactive). In experiment [6], the slope is 0.00575 (inactive).

Take `COc1ccc(N2CCN(C(=O)CCNS(=O)(=O)c3ccc(Br)s3)CC2)cc1`: the cell count in experiment [1] amounted to 338. Besides, the inhibition was 2.9% (inactive) in experiment [1], -297% (inactive) in experiment [3], 7.87% (inactive) in experiment [7] and 12.4% (inactive) in experiment [8]. Further, the inhibition of aggregation in experiment [2] was -0.1% (inactive). In addition, the nuclei count amounted to 101% in experiment [2] and 108% in experiment [3]. Also, the fluorescence slope in experiment [4] was -0.423 (inactive). In experiment [5], the NADPH fluorescence slope was -0.000118 (inactive). The slope in experiment [6] is 0.00529 (inactive).

Turning to `CCN(CC)C(=O)Cn1ncc2c1-c1ccccc1OC2`, the cell count in experiment [1] was 597. Further, the inhibition is 0.5% (inactive) in experiment [1], -54.6% (inactive) in experiment [3], 7.79% (inactive) in experiment [7] and 16.3% (inactive) in experiment [8]. In addition, the inhibition of aggregation in experiment [2] was -64.7% (inactive). In addition, the figures for the nuclei count in experiment [2] and in experiment [3] were 102% and 123%, respectively. For the same compound, in experiment [4], the fluorescence slope is -0.588 (inactive). Moreover, the NADPH fluorescence slope in experiment [5] was -4.7e-05 (inactive). The slope in experiment [6] is 0.00665 (inactive).

For `CCCC(=O)Nc1cc(-c2nnc(OC)c3ccccc23)ccc1N1CCOCC1`, in experiment [1], the cell count was determined as 385. The inhibition in experiment [1] was -9.8% (inactive); in experiment [3] it was -14.8% (inactive); in experiment [7] it was 22.9% (inactive); in experiment [8] it was 27.2% (inactive). Moreover, the inhibition of aggregation in experiment [2] is -2% (inactive). Further, the values for the nuclei count in experiment [2] and in experiment [3] were 105% and 112%, respectively. Also, the fluorescence slope in experiment [4] was -0.522 (inactive). Besides, in experiment [5], the NADPH fluorescence slope is -3.3e-06 (inactive). The slope in experiment [6] was 0.00489 (inactive).

For the compound `CCN1C(=O)/C(=C2\C=Cc3ccccc3N2CC)OC1=S`, in experiment [1], the cell count stood at 695. In addition, the inhibition was -8% (inactive) in experiment [1], 16.6% (inactive) in experiment [3], 4% (inactive) in experiment [7] and -8.93% (inactive) in experiment [8]. For the same compound, the inhibition of aggregation in experiment [2] is 0.5% (inactive). The nuclei count in experiment [2] amounted to 8.3%; in experiment [3] it was 107%. Moreover, the fluorescence slope in experiment [4] was -0.334 (inactive). Further, the NADPH fluorescence slope in experiment [5] is -4.6e-05 (inactive). Further, the slope in experiment [6] was 0.00379 (inactive).

Take `CCCC(=O)n1nc(-c2ccc(OC)cc2)nc1N`: in experiment [1], the cell count turned out to be 239. Also, the inhibition in experiment [1] is -3.7% (inactive); in experiment [3], -20.1% (inactive); in experiment [7], 12.9% (inactive); in experiment [8] it was 14.6% (inactive). Also, the inhibition of aggregation in experiment [2] was 17.1% (inactive). The nuclei count was 80% in experiment [2] and 77% in experiment [3]. For the same compound, in experiment [4], the fluorescence slope is -0.483 (inactive). Also, the NADPH fluorescence slope in experiment [5] is -4.3e-05 (inactive). Moreover, in experiment [6], the slope is 0.00574 (inactive).

Turning to `COCCn1c(CN2CCN(c3ccccc3F)CC2)nc2c1c(=O)n(C)c(=O)n2C`, in experiment [1], the cell count is 609. The inhibition is -5.2% (inactive) in experiment [1], 2.6% (inactive) in experiment [3], -11.5% (inactive) in experiment [7] and -9.11% (inactive) in experiment [8]. Further, in experiment [2], the inhibition of aggregation is 0.1% (inactive). Besides, the nuclei count in experiment [2] stood at 92.3%; in experiment [3], 90.2%. The fluorescence slope in experiment [4] was -0.61 (inactive). The NADPH fluorescence slope in experiment [5] is -2.3e-05 (inactive). Further, the slope in experiment [6] is 0.00711 (inactive).

Take `O=C(OCN1C(=O)c2ccccc2C1=O)c1ccc2c(=O)n3c(nc2c1)CCC3`: in experiment [1], the cell count was 380. Also, the inhibition in experiment [1] is -26.1% (inactive); in experiment [3], 74.4% (inactive); in experiment [7], 5.92% (inactive); in experiment [8], 16.5% (inactive). Besides, in experiment [2], the inhibition of aggregation is 29.8% (inactive). For the same compound, the nuclei count in experiment [2] turned out to be 79.3%; in experiment [3], 96.4%. Also, the fluorescence slope in experiment [4] was -0.581 (inactive). Further, the NADPH fluorescence slope in experiment [5] was -6.9e-05 (inactive). The slope in experiment [6] is 0.00527 (inactive).

For `CCc1ccc(C(=O)NC2CCCCC2)s1`, the cell count in experiment [1] came to 355. Moreover, the inhibition in experiment [1] is -1.2% (inactive); in experiment [3], 11.7% (inactive); in experiment [7], -41.5% (inactive); in experiment [8], -96.5% (inactive). In experiment [2], the inhibition of aggregation was 0.6% (inactive). Also, the nuclei count came out at 98.5% in experiment [2] and 104% in experiment [3]. For the same compound, the fluorescence slope in experiment [4] was -0.523 (inactive). Also, the NADPH fluorescence slope in experiment [5] was -4.3e-05 (inactive). For the same compound, in experiment [6], the slope was 0.00428 (inactive).

In the case of `COC(=O)C1CCN(C(=O)CN2C(=O)NC(CCc3ccccc3)C2=O)CC1` (centres undefined), in experiment [1], the cell count was determined as 552. The inhibition in experiment [1] was -9.6% (inactive); in experiment [3], -16.4% (inactive); in experiment [7], -17.8% (inactive); in experiment [8] it was -13.6% (inactive). Further, the inhibition of aggregation in experiment [2] is -7.5% (inactive). For the same compound, the values for the nuclei count in experiment [2] and in experiment [3] were 95.7% and 110%, respectively. Further, the fluorescence slope in experiment [4] is -0.542 (inactive). Besides, the NADPH fluorescence slope in experiment [5] was -2.6e-05 (inactive). The slope in experiment [6] was 0.00516 (inactive).
